Screening results deposited in PubChem BioAssay by several laboratories.
Sampled rows, rich in hits. Any-hit rate of the full collection: about 3.6%.
GDH-TPI counter-1: GDH-TPI coupled enzyme inhibition counter-screen. GDH-TPI coupled enzyme counterscreen, NADH absorbance. inhibition, % at 4.8 µM. 1.2% of 360,000 active. AID 588335; in the data active = inhibition above about 30%;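 also: 0% = DMSO wells and 100% = wells lacking the enzyme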
Mtb hypoxia rep: inhibitors of hypoxia-regulated fluorescent reporter in Mycobacterium tuberculosis; fluorescence inhibition, % (no concentration beside the values); 0.1% of 300,000 active; M. tuberculosis hypoxia-regulated fluorescent reporter, fluorescence; in the data active = fluorescence inhibition mostly above about 23%, no sharp cut-off; inactive = mostly below about 17%
Mtb betalactam: beta-lactam sensitization of Mtb H37Rv; M. tuberculosis H37Rv growth with meropenem, percent inhibition; inhibition, % at 25 µM; 0.27% of 330,000 active; AID 434955; call rule not given here;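 also: growth measured after seven days incubation then overnight dye step; 0% = bacteria only wells and 100% = bacteria with antibiotic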
DUSP3 inh: inhibitors of human VHR1 phosphatase (DUSP3) | P51452 | recombinant VHR phosphatase, pNPP absorbance | inhibition, % at 13.3 µM | 0.52% of 290,000 active | AID 1654; in the data active = inhibition above about 50%
Target sequence (P51452 whole entry, looked up): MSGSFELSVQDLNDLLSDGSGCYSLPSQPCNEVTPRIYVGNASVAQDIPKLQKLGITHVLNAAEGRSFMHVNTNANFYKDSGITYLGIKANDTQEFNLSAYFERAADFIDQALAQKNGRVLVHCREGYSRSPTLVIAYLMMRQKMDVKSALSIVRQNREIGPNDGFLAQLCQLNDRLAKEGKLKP
Mtb FBA inh: inhibits M. tuberculosis FBA enzyme; P9WQA3; purified M. tuberculosis FBA, fluorescence read-out; inhibition, % at 1 µM; 2.3% of 360,000 active; AID 588726;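 also: 0% = vehicle and 100% = reference inhibitor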
Target sequence (P9WQA3 whole entry, looked up): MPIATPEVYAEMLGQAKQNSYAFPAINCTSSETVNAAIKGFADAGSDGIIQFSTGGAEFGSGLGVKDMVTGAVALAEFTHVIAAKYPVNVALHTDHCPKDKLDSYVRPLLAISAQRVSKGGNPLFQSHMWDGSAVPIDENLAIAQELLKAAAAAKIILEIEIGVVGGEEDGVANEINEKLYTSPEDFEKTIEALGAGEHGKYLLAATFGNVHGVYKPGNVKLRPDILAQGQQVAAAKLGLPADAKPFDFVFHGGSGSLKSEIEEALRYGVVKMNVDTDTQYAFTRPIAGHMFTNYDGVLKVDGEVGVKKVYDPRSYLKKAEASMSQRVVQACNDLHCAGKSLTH
Mtb FBA inh conf: confirmation of M. tuberculosis fructose-bisphosphate aldolase inhibitors | shares compounds with Mtb FBA inh | purified M. tuberculosis FBA, fluorescence read-out | 78% of 5,600 active | inhibition, % at 1 µM;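 also: 0% = vehicle wells and 100% = reference inhibitor wells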
GDH-TPI counter-2: GDH-TPI inhibition counter-screen for FBA inhibitors. shares compounds with Mtb FBA inh. GDH-TPI coupled enzyme counterscreen, fluorescence. inhibition, % at 1 µM. 81% of 5,600 active; in the data active = inhibition above about 10%
The depositor's hits bear a star; u = inconclusive; x = no result given; + = active, no number. Rule as the data show it, unless noted: active = inhibition above about 27%; inactive = the rest.

SMILES	GDH-TPI counter-1	Mtb hypoxia rep	Mtb betalactam	DUSP3 inh	Mtb FBA inh	Mtb FBA inh conf	GDH-TPI counter-2
O=C(COc1cc2oc(=O)c3c(c2cc1Cl)CCCC3)NCc1cccnc1	0	-14	-1	15	2	x	x
COc1ccc(C=NNC(=O)c2ccccc2[N+](=O)[O-])cc1COc1c(F)c(F)c(F)c(F)c1F	x	0	x	x	x	x	x
CC(=O)Nc1ccc(S(=O)(=O)NC(C)c2ccccc2)cc1 (stereo not given)	2	9	0	18	31*	123*	95*
CCOc1ccc(N=c2cc(-c3ccc(OC)cc3)oc3ccccc23)cc1	14	8	x	-8	22	x	x
COc1ccc(-c2ccc(CCC(=O)O)n2CC2CCCO2)cc1 (stereo not given)	11	-8	-8	0	33*	+	144*
O=C(COC(=O)c1ccccc1C(=O)c1ccccc1)Nc1cccc([N+](=O)[O-])c1	5	x	-6	-8	55*	85*	74*
CC1(C)Cc2c(c(-c3ccco3)nc3sc4c(NCCCO)ncnc4c23)CO1	48*	6	2	12	37*	43*	24*
O=C(CN1C(=O)C2C3C=CC(C3)C2C1=O)Nc1ccc2nccnc2c1 (stereo not given)	11	-3	-5	17	27*	+	+
Cc1ccccc1NC(=S)NN=CC(C)c1ccccc1 (stereo not given)	x	14	x	x	x	x	x
Nc1nc(N)c2cc(Sc3ccc(Cl)cc3)ccc2n1	9	x	x	x	68*	64*	59*
Cc1c(C)c2ccc(OCC(=O)N3CCN(Cc4ccccc4)CC3)cc2oc1=O	3	-2	0	x	0	x	x
Cc1c(C(=O)N2CCC3(CC2)OCCO3)sc2ncnc(N(C)c3ccccc3)c12	20	x	17	15	1	x	x
CCN1C(=NCCc2ccc(Br)cc2)NC(c2ccccc2)C(C(=O)OC)C1C (stereo not given)	x	-12	x	x	x	x	x
CCCCn1nc2cc(C(=O)NCCc3ccc(C)cc3)ccc2c1OCC	1	-3	6	9	22	x	x
CCOC(=O)Nc1nnc(/C=C/c2ccc(OC)cc2)s1	36*	7	22	34	33*	-3	-7
CCCCCCSc1cc(-c2nc3cnccn3c2NCCCC)ccc1OC	12	x	93	x	15	x	x
CC(c1ccccc1)n1c(S(=O)(=O)O)nc2ccccc21 (stereo not given)	-4	16	-4	18	-1	x	x
CC(=NNC(=S)Nc1ccc(C)cc1)c1cc2ccccc2o1	x	-11	x	x	x	x	x
N#Cc1c(NCCCO)nc(-c2ccco2)c2c1CCCC2	6	x	8	20	27*	52*	44*
Cc1cc(C(=O)N/N=C/c2ccccc2Br)no1	10	x	2	-1	0	x	x
OC1CCC(Nc2ccn3nc(-c4cccc(Cl)c4)cc3n2)CC1 (stereo not given)	6	x	x	x	34*	61*	42*
CC(C)OCCCNC(=O)c1c(N)n(CC2CCCO2)c2nc3ccccc3nc12 (stereo not given)	5	-1	17	-17	49*	+	+
Cc1cccc(C2C3C(=O)N(Cc4ccccc4)C(=O)C3[C@]3(C)C(=O)N(c4cccc(F)c4)C(=O)N23)c1 (stereo not given in full)	x	3	x	x	x	x	x
CCN(CC)C(=O)C(=O)NN=Cc1cccs1	x	9	x	x	x	x	x
CCc1ccc(NC(=O)CC(C)=NNC(=O)COc2ccc(C)cc2Br)cc1	x	16	x	x	x	x	x
SMILES	GDH-TPI counter-1	Mtb hypoxia rep	Mtb betalactam	DUSP3 inh	Mtb FBA inh	Mtb FBA inh conf	GDH-TPI counter-2
CCCn1c2ccccc2c2nnc(SCC(=O)OCC)nc21	25	x	x	-20	52*	38*	64*
N#C/C(=C\c1cccc(O)c1)C(=O)N1CCCCC1	-1	1	6	31	0	x	x
CCCSCCCNC(=O)Cn1nc(CC)n2c(cc3c(OC)cccc32)c1=O	0	17	9	28	24	x	x
Cc1c(O)c(CN(C)C)cc2c1oc(=O)c1ccccc12	20	-1	21	21	1	x	x
Cc1ccccc1C(=O)Nc1ccc2c(c1)C(=O)NC2=O	6	7	-3	21	39*	0	2
Cc1ccc(C=Nc2ccccc2C(N)=O)s1	13	-1	0	-8	58*	59*	50*
O=C(C(Cc1ccccc1)NS(=O)(=O)c1ccc(Cl)cc1)N1CC[C@@]2(O)CCCCC2C1 (stereo not given in full)	x	11	x	x	x	x	x
COc1ccccc1CCC(=O)Nc1ccc2c(c1)c(=O)n(C)n2Cc1cccc(C(F)(F)F)c1	2	x	x	x	94*	+	197*
CCN(CCCNC(=O)CNC(=O)c1nn(-c2ccc(OC)c(OC)c2)c(=O)c2ccccc12)c1ccccc1	3	-1	-4	15	27*	189*	156*
COc1cc(C(=O)NN=Cc2ccsc2C)cc(OC)c1OC	x	8	x	x	x	x	x
CN(CC(=O)NCc1ccccc1)CC(=O)Nc1ccc(Cl)c(C(F)(F)F)c1	7	4	-6	x	34*	92*	73*
CCOC(=O)c1c(C)n(C)c2ccc(OC(=O)c3ccco3)cc12	6	x	32	14	1	x	x
COC(=O)c1ccc(C(=O)OC)c(NC(=S)N2CCN(C)CC2)c1	9	-6	-1	12	33*	198*	174*
COc1cc(-c2cc3nc(NC4CCCCC4)ccn3n2)cc(OC)c1OC	11	x	x	x	31*	-8	-7
COc1cc(CCCN2C(=S)NCC2CC2CCCCC2)cc(OC)c1OC (stereo not given)	x	-5	x	x	x	x	x
Nc1ccc(Nc2ccccc2)c(S(=O)(=O)O)c1	13	x	-7	10	90*	84*	70*
CCNS(=O)(=O)c1ccc2c3c(cccc13)C(=O)N2	19	2	5	31	65*	53*	38*
O=c1cc(CN2CC=C(c3ccccc3)CC2)c2c(ccc3ccccc32)o1	13	6	-2	21	94*	114*	100*
COC(=O)C(NC(=O)OC1C(=O)c2cc(Br)ccc2OC1c1cccc(OC)c1)C(C)C (stereo not given)	x	11	x	x	x	x	x
O=C(c1ccc2nc3ccc(Cl)cc3c(=O)n2c1)N1CCOCC1	13	0	u	5	93*	+	+
O=C(O)c1ccccc1NCCO	7	4	0	11	48*	138*	123*
Nc1nc(N)c2cc(Sc3cccc(C(F)(F)F)c3)ccc2n1	7	x	x	x	52*	+	177*
Oc1oc(-c2ccco2)nc1C=Nc1cccc(Cl)c1	11	10	94	29	2	x	x
COc1ccc2nc(/C=N/NC(=O)CCCCCNC(=O)OC(C)(C)C)ccc2c1	33*	x	-7	-8	63*	95*	86*
